The whole screen tested about 320,000 compounds, of which about 2,100 (0.66%) were called active. Another 53% or so got no clear call; they are omitted. The call rests on the fitted dose curve; in most records, active means well fitted inhibition curve with a large enough effect in the signal ratio, with a control signal flat (not every such curve was filed as active); inconclusive means small, poorly fitted or top-dose-only effect, or effect the other way, or a change in a side signal; inactive means flat fitted curve, though single readings scatter; the % refers to the signal ratio. The entries come from a sample that favours actives as a whole.
assay: qHTS Assay for Lipid Storage Modulators in Drosophila S3 Cells; details: BODIPY lipid droplet fluorescence, 18-24 h, cells fed with added oleic acid; cell number change: measured here: cell count max response; series mostly up to 46.1 µM; lipid storage change, negative = inhibition: at the top concentration;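 on cell number change: cells counted by Cell Tracker Red CMTPX staining in the red channel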; on lipid storage change, negative = inhibition: on the % scale 0 is the no-effect control and ±100 the full control effect
From the text: NIH Molecular Libraries Probe Production Centers Network [MLPCN] NIH Chemical Genomics Center [NCGC] MLPCN Grant: 1 R03 MH085686-01 Assay Submitter (PI): Beller, Mathias; Max-Planck-Institut fur Biophysikalische Chemie NCGC Assay Overview: Storing lipids as a reservoir for energy or the anabolism of elementary metabolites is a common feature of probably all cells and is conserved from bacteria to humans. The universal cellular lipid storage organelle is the so-called lipid storage droplet (LD). Although ubiquitous, LDs share a simple structure composed of a hydrophobic core that harbors the storage lipids, which is shielded by a droplet-specific phospholipid monolayer to which proteins are attached. The current model of LD biogenesis involves an incorporation of the lipid core into the membrane leaflets of the endoplasmic reticulum (ER) followed by a subsequent budding-like maturation of a LD, which ultimately pinches off. Once released, LD volume can increase by localized lipogenesis or fusion of existing droplet. Storage lipids are re-mobilized enzymatically by lipase activity. Lipase regulation in the adipocyte is heavily studied and involves multiple components including catecholamine signaling, the LD-associated proteins Perilipin and comparative gene identification (CGI-58) and at least two lipases named hormone sensitive lipase (HSL) and adipocyte triglyceride lipase (ATGL). LD regulation outside of the adipocyte is poorly understood and only few components are known. However, there is an urgent need to learn more about ectopic fat depots as mislocalized storage of lipids, for example in the liver or muscle, is an eminent health problem associated with insulin resistance or the metabolic syndrome. We developed a laser-scanning cytometer assay to enable 1,536-well screening and combined the results of the small molecules screen with an RNAi database based on lipid storage.
Triacsin C (Sigma-Aldrich T-4540), an inhibitor of long-chain fatty acyl CoA synthetase that blocks synthesis of triglycerides, was used as a positive control for lipid under-storage. A total of 23 nL of compound solution of different concentrations were transferred to the assay plates using a Kalypsys pin tool equipped with a 1,536-pin array containing 10-nL slotted pins (FP1S10, 0.457-mm diameter, 50.8 mm long; V&P Scientific). One microliter of oleic acid (400 uM) was added, and the plate was lidded with stainless steel rubber gasket lined lids containing pinholes. […] Fluorescence was detected by excitation of the fluorophores with a 488-nm laser on an Acumen Explorer (TTP Lab Tech). The total intensity in channel 2 (500-530 nm) reflected lipid droplet accumulation. Cells were detected using channel 3 (575-640 nm) with 5-um width and 100-um depth filters. The ratio of the number of objects in PMT channel 2 over the number of objects in PMT channel 3 was also calculated. Percent activity was computed relative to an internal control (100% inhibited lipid droplet deposition due to the presence of 20 uM Triacsin C), which was added to 32 wells/plate.
Potency means the concentration at half of the fitted maximal effect.

Structure (SMILES) | lipid storage change, negative = inhibition | cell number change [%] | outcome | Potency
O=S1(=O)CC/C(=N\O)c2ccccc21 | 5.13% (inactive) | 0.644 | – | –
CCOC(=O)COc1ccccc1C(=O)c1cnn(-c2ccccc2)c1 | 8.31% (inactive) | 3.88 | – | –
Cc1cccc(NC(=O)c2cc3c(=O)n4ccccc4nc3n(CC(C)C)c2=N)c1 | 4.83% (inactive) | 2.38 | – | –
O=C(N/N=C/c1sc(N2CCOCC2)nc1-c1ccccc1)c1cccc(S(=O)(=O)N2CCCC2)c1 | 27.6% (inactive) | 111 | – | –
Cc1ccc(N/C(N)=N/c2nc3c(c(=O)[nH]2)CCCC3)c(C)c1 | -16.9% (inactive) | 25.1 | – | –
Cc1c(C(=O)O)sc2nc(CSc3ncc(C(F)(F)F)cc3Cl)[nH]c(=O)c12 | 3.11% (inactive) | 6.43 | – | –
Cc1cccc(C)c1NS(=O)(=O)c1ccc(-c2ccc(=O)[nH]n2)o1 | – | -21.6 | – | 16.4 µM (active)
O=C(CN1CCN(c2ccccc2F)CC1)Nc1ccc2c(c1)CCC2 | 16.4% (inactive) | -8.56 | – | –
Cc1cc(C(=O)CCl)c(C)n1CCc1ccc(F)cc1 | -0.0782% (inactive) | -8.52 | – | –
CCc1cccc(NC(=O)CCCN2C(=O)C(c3ccccc3)Oc3cccnc32)c1 (stereo unspecified) | – | 12 | – | 20.6 µM (active)
O=C(COC(=O)/C=C/c1cccs1)Nc1ccccc1Cl | -2.77% (inactive) | 11.7 | – | –
O=C(Cn1cnc([N+](=O)[O-])n1)NCCO | -0.893% (inactive) | 0.588 | – | –
FC(F)(F)c1cccc(NC(=S)NCC(c2cccnc2)N2CCOCC2)c1 (stereo unspecified) | 9.33% (inactive) | -6.8 | – | –
O=C(CSc1nc2c(c(=O)n1-c1ccc(F)cc1)SCC2)N1CCCC1 | -0.194% (inactive) | -5.69 | – | –
CC(=O)c1cccc(OCC(=O)Nc2cc(S(=O)(=O)N3CCOCC3)ccc2N2CCCC2)c1 | -3.85% (inactive) | -28.5 | – | –
Brc1ccccc1OCCCN1CCCCCC1 | -11.1% (inactive) | 5.41 | – | –
Cn1c(C(=O)OCC(=O)NCC2CCCO2)cc2sccc21 (stereo unspecified) | 0.961% (inactive) | 0.161 | – | –
CC1=NN(C(N)=S)C(=O)C1N=Nc1ccccc1C (stereo unspecified) | 2.34% (inactive) | 2.36 | – | –
COc1ccc(NC(=O)NCCCCc2ccccc2)cc1 | – | -11.6 | inactive | –
CCOC(=O)c1c(-c2ccccc2)csc1NC(=O)C1CCCO1 (stereo unspecified) | -8.83% (inactive) | -4.26 | – | –
NNC(=O)c1csc(-c2ncc(C(F)(F)F)cc2Cl)n1 | 10.2% (inactive) | 17.7 | – | –
COc1cc(CN2CCSCC2)cc(OC)c1OC | 6.26% (inactive) | -0.391 | – | –
Nc1ccc(C(=O)N/N=C/c2c[nH]c3ccccc23)cc1 | 9.89% (inactive) | 14.6 | – | –

Structure (SMILES) | lipid storage change, negative = inhibition | cell number change [%] | outcome | Potency
C#CCOCCOCCOCCNc1nc(N2CCN(C(=O)[C@H](CCC(=O)O)n3cc(C(N)CO)nn3)CC2)nc(N2CCN(C(=O)[C@H](Cc3cc4ccccc4[nH]3)n3cc(C(N)[C@H](C)CC)nn3)CC2)n1 (stereo partly specified) | -13% (inactive) | 10.5 | – | –
CSCCC(=O)NC1CC(C)(C)Cc2c1cnn2-c1ccccc1C (stereo unspecified) | – | 13.5 | inactive | –
CC(=O)CC(=O)Nc1cccc2c1CCCC2 | – | 2.07 | – | 0.58 µM (active)
CCC(OC(=O)c1nsc(Cl)c1Cl)C(=O)NCc1cccs1 (stereo unspecified) | – | 3.99 | inactive | –
CN1CCN(NC(=O)Nc2cc(Cl)cc(Cl)c2)CC1 | – | – | – | 4.61 µM (active)
COc1ccc(-c2cn[nH]c2-c2ccc(OCC(=O)NN)cc2O)cc1OC | 4.99% (inactive) | 12.9 | – | –
O=C1Cc2ccccc2C(=O)N1c1ccccc1 | – | 9.57 | – | 10.3 µM (active)
CCOC(=O)CCn1cc(F)c(=O)n(Cc2ccccc2)c1=O | – | 12.1 | inactive | –
N#Cc1ccc(COc2cccc3cccnc23)cc1 | – | -22.2 | inactive | –
O=C(Cn1cc(S(=O)(=O)Cc2ccccc2)c2ccccc21)N1CCOCC1 | 10.8% (inactive) | 6.54 | – | –
COC(=O)c1ccc(CNC(=O)CNC(=O)c2sc3ccccc3c2Cl)cc1 | 5.59% (inactive) | 3.22 | – | –
CC(=O)Oc1ccccc1N(C(C)=O)S(=O)(=O)c1ccc(C)cc1 | 6.21% (inactive) | -8.62 | – | –
CC(=O)N(Cc1cccnc1)Cc1cc2ccc(C)cc2[nH]c1=O | 15.6% (inactive) | -7.01 | – | –
Cc1cc(C)cc(NC(=S)N2CCC(N(C)CC3CCCO3)CC2)c1 (stereo unspecified) | 2.61% (inactive) | 11.9 | – | –
CCOCCCNC(=O)c1cccs1 | – | 17.5 | – | 6.51 µM (active)
Cc1cccc(NC(=O)c2c(C)nc3ccccn23)c1 | 6.1% (inactive) | 6.85 | – | –
CCn1c(SCC(=O)Nc2nccs2)nnc1-c1ccc(C)cc1 | -3.09% (inactive) | -13.5 | – | –
Cc1ccc(OCc2nnc(NC(=O)OCC(C)C)s2)cc1 | – | 0.0966 | – | 18.4 µM (active)
CCC1CCCCN1CCCNC(=O)c1ccc2c(c1)NC(=O)CS2 (stereo unspecified) | – | 20.8 | inactive | –
O=[N+]([O-])c1cc(C(F)(F)F)ccc1N1CCC(O)CC1 | 3.91% (inactive) | 9.29 | – | –
Cc1ccccc1-n1nc(C)c2cc(C(=O)N3CCOCC3)sc21 | 0.853% (inactive) | 4.65 | – | –
CCN(CC(=O)NCc1ccc(F)cc1)C(=O)c1ccc(COc2ccccc2)cc1 | 7.05% (inactive) | 2.25 | – | –
COc1cc(OC)c(CN2CCCCCCC2)cc1Br | – | -11.5 | – | 29.1 µM (active)
